From PubChem BioAssay
ERG Ets-DNA blk – blocks human ERG Ets domain binding to DNA. AID 624246. 0.028% of 370,000 active. P11308. Potency, µM (titrated, usually from 76.9 µM), for inactives: at the top dose FP activity, negative = inhibition, usual class: inhibitors. fluorescence polarization, His-ERG Ets domain / labelled DNA; active = well fitted inhibition curve with a large enough effect in the polarisation, with a control signal flat; inconclusive = small, poorly fitted or top-dose-only effect, or effect the other way, or a change in a side signal; inactive = no such curve, though single readings can be large or run the other way; the % refers to the polarisation;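 also: polarization taken with two DNA probes labelled with fluorescein and Texas red; % of control where 0% means no effect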
Target sequence (P11308 whole entry, looked up, the tested form may be a part): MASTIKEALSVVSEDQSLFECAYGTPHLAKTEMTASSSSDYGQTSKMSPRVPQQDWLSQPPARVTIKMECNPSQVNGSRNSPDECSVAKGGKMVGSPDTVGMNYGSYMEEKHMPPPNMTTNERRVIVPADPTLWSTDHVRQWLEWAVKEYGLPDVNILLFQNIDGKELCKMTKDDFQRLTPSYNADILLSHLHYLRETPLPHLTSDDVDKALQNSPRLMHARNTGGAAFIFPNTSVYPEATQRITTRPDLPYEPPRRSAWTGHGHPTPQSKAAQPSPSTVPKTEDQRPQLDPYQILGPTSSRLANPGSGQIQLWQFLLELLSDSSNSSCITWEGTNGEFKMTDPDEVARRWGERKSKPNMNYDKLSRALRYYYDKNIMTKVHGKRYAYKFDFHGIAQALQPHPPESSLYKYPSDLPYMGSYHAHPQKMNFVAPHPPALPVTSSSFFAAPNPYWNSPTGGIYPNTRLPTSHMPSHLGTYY
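His-tagged ERG Ets domain (1 uM in the protein solution; 300mM KCl, 50mM Tris-HCl, 1mM EDTA, 1mM DTT, pH 7.5) received compound, then a probe mix of 5 nM fluorescein-DNA and 100nM Texas-615-DNA. Fluorescence polarization was read for both dyes.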
FUS suppressor – suppressors of FUS proteinopathy in yeast; S. cerevisiae FUS-expressing, growth rescue, OD600, 24 h; Potency, µM (highest dose often 76.6 µM), hits mostly activators; 0.24% of 390,000 active;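 also: plate controls were DMSO vehicle for no effect and reference control for full effect; nearly all actives have a fitted effect of over 55% in size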
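Compound concentration series was pinned onto galactose-induced FUS-expressing yeast seeded at OD 0.005. Plates sat 24hr at 30C; absorbance at 600 nm gave growth. DMSO served as background control.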
Abeta rescue – restores growth of yeast expressing A-beta42 peptide. yeast expressing A-beta42, growth rescue, OD600, 48 h; response scale: 0% DMSO, 100% iron-clioquinol control. Potency, µM (titrated, usually from 46.1 µM), hits mostly activators. 0.063% of 410,000 active. AID 1347071; also: nearly all actives have a fitted effect of over 55% in size
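Yeast A-beta toxicity model in growth medium with pinned compounds, 48 h at 30 C; growth read as absorbance at 600 nm. Normalized to FeCl3/clioquinol equimolar mix (positive) and DMSO (negative).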
TDP-43 yeast inh – TDP-43 toxicity inhibition in yeast; TDP-43 expressing yeast growth rescue, BacTiter-Glo, 24 h; Potency, µM (doses to about 46.1 µM), without a hit: at the top dose growth rescue (activation), actives largely listed as activators; 1.8% of 410,000 active; also: % of control where 0% means no effect; nearly all actives have a fitted effect of over 50% in size
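Luminescence from BacTiter-Glo reports growth of TDP-43-expressing yeast after 24 hr at 30 deg C with compound. Cells were raffinose-pregrown to mid-log, then seeded in galactose medium at OD600=0.02.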
aSyn yeast inh – inhibitors of alpha-synuclein toxicity in yeast. Yeast expressing alpha-synuclein, growth rescue, BacTiter-Glo, 24 h. Potency, µM (titrated, usually from 46.1 µM), inactives show at the top dose growth rescue (activation), usual class: activators. 0.14% of 370,000 active; also: % of control where 0% means no effect; nearly all actives have a fitted effect of over 65% in size
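Screening used galactose-induced yeast with toxic alpha-synuclein levels, exposed to compound for 24 hr at 30 deg C. Cell growth, read with BacTiter-Glo luminescence, gave the measured signal.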
Mito fusion yeast – blocks mitochondrial division or promotes mitochondrial fusion. AID 485298. Potency, µM (series often up to 46.1 µM), for inactives: top-dose growth rescue (activation), usual class: activators. S. cerevisiae fusion-defective mutant growth rescue, CellTiterGlo 48 h. 0.23% of 320,000 active; also: % of control where 0% means no effect; nearly all actives have a fitted effect of over 45% in size
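Luminescent cell viability in 1536-well qHTS format served as the measure of rescued growth in ts fusion-mutant S. cerevisiae cultured on non-fermentable YPEG for 48 hours at 37C.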
* hit, by the source's call; i = inactive; ? = inconclusive; . = not tested or not shown; ! = a repeat was not active. Hits are enriched below; roughly 2.2% of the tested compounds scored in any of these assays. Unless noted, calls follow the shape of the dose curve; as a rule, active = well fitted curve in the direction sought with a large enough effect; inconclusive = small, poorly fitted or top-dose-only effect, or another doubt; inactive = no such curve, though single readings can be large; an effect the other way counts as inactive or inconclusive. Potency is read from the fitted curve at half-maximal effect.

SMILES | ERG Ets-DNA blk | FUS suppressor | Abeta rescue | TDP-43 yeast inh | aSyn yeast inh | Mito fusion yeast
C[C@H]1COC(=O)[C@@H](Cc2ccc(F)cc2)CC/C=C/C[C@H](CC(=O)N(CCO)Cc2ccccc2)C(=O)N1 | -1% | i | i | 18% | ? | .
COc1ccc2c(c1)CCC1C2CC[C@@]2(C)C1CC[C@@H]2NCCCCCCN1C(=O)C=CC1=O (stereo partly specified) | . | . | . | . | -35% | 21%
CC(C)(C)NC(=O)C1CC2CCCCC2CN1 (stereo unspecified) | -7% | i | i | -17% | -3% | 3.5µM*
COc1ccccc1N1CCN(C(=O)c2cc3c(-c4ccccc4F)nn(C)c3s2)CC1 | -3% | 18µM* | i | 16µM* | . | .
Nc1ccc(Br)cc1 | -7% | i | i | -14% | 0% | .
COC(=O)C1=C(c2ccc(OC(F)(F)F)cc2)C[C@@H]2CC[C@H]1N2C(=O)NCc1ccc(F)cc1 | -11% | i | i | 13µM* | 12% | ?
Cc1cc(C(=O)O)c(C)n1C1CC1 | 7% | i | i | -4% | 11% | 13%
ClCCN(CCCl)c1ccc(/C=C/c2ccnc3ccccc23)cc1 | . | . | . | . | -41% | .
COc1ccc(S(=O)(=O)N(C)C[C@H]2OCCCC[C@@H](C)Oc3ccc(N(C)C)cc3C(=O)N([C@H](C)CO)C[C@@H]2C)cc1 | . | i | i | 9% | -1% | .
CCCC(C)c1nnc(NC(=O)CCS(=O)(=O)c2ccccc2)s1 (stereo unspecified) | 9% | i | i | -13% | -39% | 0%
COc1cc(Cn2c(=O)oc3ccc(C)cc32)ccc1OC(C)C | 8% | i | i | 35µM* | -6% | 7%
COc1ccc2nc(N3CCN(C(=O)CS(=O)(=O)c4ccc(C)cc4)CC3)sc2c1 | -8% | i | i | 13µM* | . | .
Oc1ccc(Cl)cc1Cc1ccccc1 | -3% | i | i | 14µM* | -10% | .
C[C@]12CCC3C(CC[C@H]4C[C@H](O)CC[C@]34C)C1CC[C@@H]2C(=O)CO (stereo partly specified) | . | . | . | . | 19% | 18µM*
C=CCN1CCc2cccc3c2[C@H]1Cc1ccc(O)c(O)c1-3 | -6% | i | i | . | 14% | 4.1µM*!
O=P(Nc1cccc(F)c1)(Oc1ccccc1F)Oc1ccccc1F | 2% | i | ? | 28% | 18µM* | 14%
Cn1ncc2c(NCc3ccc(Cl)cc3)ncnc21 | -4% | i | i | ? | . | .
CC(C)(C)C(O)C(Oc1ccc(Cl)cc1)n1cncn1 (stereo unspecified) | 11% | i | ? | 2.5µM* | ? | 35µM*
Cc1cccn2c(=O)c3c(nc12)N1CCC(Cc2ccccc2)CC1C1(C3)C(=O)N(C)C(=O)N(C)C1=O (stereo unspecified) | 13% | i | i | 29% | 5% | 18µM*
CCC1(O)CCC2C3CCC4=CC(=O)CCC4C3CCC21CC (stereo unspecified) | -9% | i | i | ? | ? | .
O=C(c1ccccc1Cl)N1CCC(c2nc3ccccc3s2)CC1 | -2% | i | i | 16µM* | . | .
C[C@H]1COC(=O)[C@@H](Cc2ccc(F)cc2)CC/C=C/C[C@@H](CC(=O)N(CCO)Cc2ccccc2)C(=O)N1 | -13% | i | i | ? | -2% | .
CCOC(=O)[C@]12Cc3ccccc3[C@H]1N(C)C(=O)c1cc(OC)ccc12 | . | i | i | 35µM* | 4% | .
COc1ccc(C(=O)Nc2ccc(Cl)cc2C(=O)c2ccccc2)c(OC)c1 | -2% | ? | i | 14% | . | .
Cc1c(C(c2ccc(Br)cc2)c2c(O)c3ccccc3oc2=O)c(=O)n(-c2ccccc2)n1C (stereo unspecified) | -5% | ? | i | 14µM*! | -4% | -31%
SMILES | ERG Ets-DNA blk | FUS suppressor | Abeta rescue | TDP-43 yeast inh | aSyn yeast inh | Mito fusion yeast
C[C@H](CCC(=O)O)[C@H]1CC[C@H]2[C@@H]3CC[C@@H]4C[C@H](O)CC[C@]4(C)[C@H]3CC[C@]12C | 13% | i | i | 1% | 5µM* | -9%
Cc1ccccc1C(=O)NNC(=S)NC(=O)COc1ccccc1 | . | i | i | 3% | 3.2µM* | 7%
CCOC(=O)[C@]12Cc3ccccc3[C@H]1N(C(C)C)C(=O)c1cc(OC)ccc12 | . | i | i | 45% | 1% | .
Cc1ccc(NC(=O)CN2C(=O)CN=C(c3ccccc3)c3ccccc32)cc1 | -7% | i | i | 3% | . | -1%
C[C@@H]1CN([C@@H](C)CO)C(=O)CCCn2nncc2CO[C@@H]1CN(C)C(=O)Nc1ccc(N2CCCCC2)cc1 | . | i | i | 0% | -12% | .
CCOC(=O)c1c(-n2c(C)cc(C=C3C(=O)NC(=S)NC3=O)c2C)sc2c1CCCC2 | 21% | i | i | 18µM* | -31% | 9%
C=CCOC(Cn1ccnc1)c1ccc(Cl)cc1Cl (stereo unspecified) | -4% | i | i | 11µM* | ? | 25µM*
CC1CCC(C)(NS(=O)(=O)OCC(Cl)(Cl)Cl)CC1 (stereo unspecified) | -13% | i | i | 18µM* | 4% | -8%
Cc1nc2ccc(NC(=O)C3COc4ccccc4O3)cc2s1 (stereo unspecified) | 13% | i | i | 16µM* | 1% | 5%
CCCc1cc(N2CCN(c3ccc(OC)cc3)CC2)n2cnnc2n1 | 9% | i | i | ? | . | .
Nc1ccc2cc(Br)ccc2c1 | 2% | i | i | 35µM* | 8% | -3%
CCOc1ccc(N(C(C)C(=O)Nc2cc(Cl)ccc2OC)S(C)(=O)=O)cc1 (stereo unspecified) | 0% | ? | ? | ? | . | .
COC(=O)C1=C(c2ccc(OC)c(OC)c2)C[C@@H]2CC[C@H]1N2C(=O)N1CCC(C)CC1 | -7% | i | i | 9% | 1% | 5%
Oc1ccc(Cl)cc1Cc1cc(Cl)ccc1O | -1% | i | ? | ? | -54% | -19%
